# According to PubChem BioAssay AID588342 (National Center for Advancing Translational Sciences (NCATS), 2011):
# Among all 360,000 compounds or so, about 25,000 (6.9%) were called active. About 9% were inconclusive and are not listed. The call rests on the fitted dose curve; in most records, active means well fitted inhibition curve with a large enough effect; inconclusive means small, poorly fitted or top-dose-only effect; inactive means flat fitted curve, though single readings scatter. What follows is part of a selection rich in actives, with near analogues and random picks from the rest.
# Target: Luciferin 4-monooxygenase (Photinus pyralis) (UniProt P08659)
# Sequence (P08659 whole entry, looked up): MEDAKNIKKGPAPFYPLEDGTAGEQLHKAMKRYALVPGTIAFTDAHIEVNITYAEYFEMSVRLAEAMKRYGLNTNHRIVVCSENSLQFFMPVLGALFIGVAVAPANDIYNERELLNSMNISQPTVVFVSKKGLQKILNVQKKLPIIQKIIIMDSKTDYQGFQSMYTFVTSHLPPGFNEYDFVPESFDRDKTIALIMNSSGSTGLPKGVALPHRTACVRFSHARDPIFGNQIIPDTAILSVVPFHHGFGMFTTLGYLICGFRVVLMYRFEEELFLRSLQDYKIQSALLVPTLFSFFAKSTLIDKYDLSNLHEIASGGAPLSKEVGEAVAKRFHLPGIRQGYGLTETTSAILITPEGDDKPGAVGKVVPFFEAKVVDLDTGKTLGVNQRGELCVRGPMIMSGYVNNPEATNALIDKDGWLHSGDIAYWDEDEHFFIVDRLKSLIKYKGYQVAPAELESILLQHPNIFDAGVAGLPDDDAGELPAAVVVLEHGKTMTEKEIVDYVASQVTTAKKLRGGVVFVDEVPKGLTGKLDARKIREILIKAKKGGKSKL
# Assay: qHTS profiling assay for firefly luciferase inhibitor/activator using purifed enzyme and Km concentrations of substrates (counterscreen for miR-21 project); further: nearly all actives have a fitted effect of over 55% in size;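 on activity change, negative = inhibition: plate controls were vehicle for no effect and reference inhibitor for full effect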
# Conditions: purified FLuc, luminescence inhibition; series mostly up to 57.5 µM; activity change, negative = inhibition: at the top concentration
# Source text: MLPCN Grant: 1 R21 NS059478-01 (miR-21 grant) Assay Provider: NCGC NCGC Assay Overview: Firefly (Photinus pyralis) luciferase is one of the most commonly used transcriptional reporters for a number of reasons. It is considered one of the more dynamically responsive reporters -that is, responsive to changes in reporter transcription - as it requires no post-translational modifications and is enzymatically active directly after protein synthesis (Wood, 1998). Additionally, the half-life of the luciferase protein is short relative to other reporter-gene products (Wood, 1995). Whereas reporters with long half-lives potentially allow for increased signal due to accumulation of reporter-gene product, once accumulated in the cell, dynamic changes in reporter-gene expression may be difficult to detect(Fan and Wood, 2007; Almond et al., 2004). It has been shown that wild-type P. pyralis luciferase has a half-life of approximately […] hours in mammalian cells (Thompson et al., 1991). Firefly luciferase reporter-gene assays are also generally considered one of the most sensitive assay types (Wood, 1995; Wood, 1998). Although light produced in a bioluminescence reaction is of lower intensity than that produced during fluorescence emission, this is offset by little to no background light inherent to luminescent assays. Thus the luciferase reporter can be expressed at much lower levels than fluorescent proteins while still providing robust signal. # However, it was initially observed, in 1991, by Thompson et al., that compounds that resemble the substrates of firefly luciferase (FLuc) can act as competitive inhibitors of the enzyme, and that these compounds, upon interaction with luciferase in the cell, can actually stabilize the protein and increase its half-life. Accumulated intracellular FLuc protein can be measured as an increase in luminescence signal, upon addition of detection reagents (which contain high concentrations of FLuc substrates) commonly used in high-throughput screening. In cell-based reporter gene assays that use FLuc as the reporter gene to quantitate the potential influence of a given compound against the target biology, this apparent increase in luminescence can mistakenly be interpreted as identification of a compound that is active against the target of interest. This is the case for the miR-21 FLuc reporter gene assay used to identify inhibitors of the miR-21 pathway (PubChem AID 2289) - compounds of interest will inhibit miR-21 biogenesis/expression or activity, and are identified by causing an increase in luminescence, due to increased FLuc translation. However, FLuc inhibitory compounds that stabilize the FLuc protein will give an identical read-out, making it difficult to distinguish compounds that are active against the target from those active against FLuc. Previous profiling work to determine the prevalence of compounds that affect FLuc enzymatic activity (PubChem AID 411) identified that ~3% of the MLSMR library (then at ~72K) inhibited FLuc. […] Since the MLSMR had grown to ~350K compounds, and since it was expected that a significant percentage of compounds found active in the miR-21 FLuc assay would be FLuc inhibitors, the library was screened for activity against FLuc using a biochemical assay of purified FLuc and KM concentrations of FLuc substrates (D-luciferin and ATP).
# NCGC Assay Protocol Summary: Reagents: 50mM Tris acetate, pH 7.5; 10mM Mg acetate; 10uM D-luciferin (Sigma #L9504); 10uM ATP; 0.01% Tween-20; 0.05% BSA; 10nM P. pyralis luciferase (Sigma #L9506) Control compounds used were two known firefly luciferase inhibitors (compounds (2) and (5) in Auld et al., 2010), and DMSO. […]
SMILES,"activity change, negative = inhibition",Potency
N#C/C(=C(/O)COC(=O)COc1ccc(Cl)cc1)c1nc2ccccc2[nH]1,-0.937% (inactive),–
Cc1cc(C)cc(NC(=O)CSc2nc3nccnc3c(=O)n2CCc2c[nH]c3ccccc23)c1,-6.41% (inactive),–
CSc1ncccc1C(=O)Nc1nc2ccc(F)cc2s1,–,19 µM (active)
COc1cc(C(=O)NCC2(c3ccccc3)CCCC2)ccc1OC(C)C,0.624% (inactive),–
COc1cc(OC)cc(C(=O)Nc2ccc(S(=O)(=O)Nc3cc(C)on3)cc2)c1,-2.42% (inactive),–
O=C(/C=C/Sc1ncn[nH]1)c1ccc(Cl)cc1,–,1.9 µM (active)
CC1CCN(c2nc3ccc(C(=O)N4CCN(c5ccccc5)CC4)cc3s2)CC1,–,23.9 µM (active)
CCCCCOC(=O)NCCOC(=O)Nc1ccc(C(=O)OCC)cc1,-4.13% (inactive),–
O=C(Cn1c(-c2cncs2)nc2ccccc21)NC1CCCC1,2.57% (inactive),–
Cc1cc(C)c(NC(=O)CSc2nc3nccnc3c(=O)n2CCc2c[nH]c3ccccc23)c(C)c1,1.53% (inactive),–
CCOC(=O)c1ccc(NC2Nc3cc(C)nn3S2)cc1 (stereo not drawn),-0.982% (inactive),–
O=S(=O)(NCCCCCCNS(=O)(=O)c1c(F)cccc1F)c1ccc2c(c1)OCCO2,4.33% (inactive),–
COc1ccc(NC(=S)N2CCCC(CO)C2)c(OC)c1 (stereo not drawn),-3.78% (inactive),–
Cc1c(NC(=O)C(=O)N/N=C/c2cccs2)c(=O)n(-c2ccccc2)n1C,-7.6% (inactive),–
CCc1ccc(C2N3CC4([N+](=O)[O-])CN2CC([N+](=O)[O-])(C3)C4(C)C)cc1 (stereo not drawn),11.6% (inactive),–
COc1ccc(C(=O)Nc2cc(C)c(NC(=O)c3ccccc3OC)cn2)cc1,–,2.13 µM (active)
O=C(CN1C(=O)CSc2ncccc21)N1CCOCC1,-0.277% (inactive),–

SMILES,"activity change, negative = inhibition",Potency
O=c1c(NCc2cccs2)nccn1-c1ccccc1,-13.3% (inactive),–
CCOC(=O)c1c(NC(=O)CCl)sc(C(=O)N(CC)CC)c1C,4.64% (inactive),–
Cc1ccc(C(=O)CSc2nc(-c3ccccc3)nc3c2CCCC3)c(C)c1,-6.25% (inactive),–
O=C(/C=C/c1ccco1)NC(=S)N1CCCCC1,-16.9% (inactive),–
Cc1cc(C(=O)COC(=O)C2CC2)c(C)n1-c1ccc(F)cc1,–,0.169 µM (active)
Cc1ccc2[nH]c(=O)c(COC(=O)c3ccccn3)cc2c1,11.8% (inactive),–
COc1cccc(CNCc2c(C(=O)O)n(Cc3ccc(C)cc3)c3cc(C)ccc23)c1OC,-2.43% (inactive),–
COc1ccc(/C=C2\SC(=O)N(CCC(=O)NC3CCS(=O)(=O)C3)C2=O)cc1 (stereo not drawn),–,10.7 µM (active)
Cc1cccc(-n2cnc(C(=O)Nc3cccnc3)c2)n1,–,10.7 µM (active)
Cc1ccccc1C(=O)Nc1sc2c(c1C(=O)N1CCC(C)CC1)CCCC2,-1.02% (inactive),–
COc1ccc(NC(C(=O)Nc2cccc(C(C)=O)c2)c2ccccc2)cc1 (stereo not drawn),-17.4% (inactive),–
O=C1NN(c2ccccc2)C(=O)/C1=C/c1ccc(-c2cccc(C(=O)O)c2)o1,–,26.9 µM (active)
COc1cc(C2c3c(oc4ccccc4c3=O)C(=O)N2c2nc(C)c(C)s2)ccc1O (stereo not drawn),-4.51% (inactive),–
O=Cc1c(Cl)cccc1Cl,6.02% (inactive),–
Cc1ccccc1N1CC(c2nc3ccccc3[nH]2)CC1=O (stereo not drawn),-0.236% (inactive),–
COc1ccc(NC(=O)c2ccccc2CC[N+](=O)[O-])cc1,1.33% (inactive),–
